Shown are actives, neighbours in structure and some others; about 1.6% of the full set was active somewhere.
Rce1 inhib: inhibitors of yeast Ras-converting enzyme; Q03530; yeast membranes, quenched prenylated peptide cleavage fluorescence; calls only; 0.27% of 290,000 active; AID 2563;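 active means fall in fluorescence gain of 50% or more versus controls, with final raw signal at or below 3038400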;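 further: plate controls were neutral control wells for no effect and wells lacking membranes for full effect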
Efflux pump mplx: inhibitors of Candida antifungal efflux pumps expressed in yeast | AID 485275 | inhibition, % at 10 µM | 0.44% of 330,000 active | S. cerevisiae Candida pump triplex, Nile Red efflux;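 active means plate passing quality check with inhibition over a set limit, or well fluorescence over plate mean plus 4 SD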;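 further: Nile Red retained in pooled yeast measured as flow cytometry median fluorescence; 0% = buffer negative control and 100% = Enniatin B positive control; higher means more Nile Red kept so more efflux inhibition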
NPR2 activator: GC-B (human) receptor activation. AID 1920062. activation, % at 10 µM. HEK293-GC-B cells, CNP EC30, cGMP TR-FRET; 0% at EC30 CNP, 100% saturating CNP. P20594. 0.11% of 370,000 active;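 active means activation at 10 µM reaching about 35% in either raw or pattern-adjusted values, limit read from the data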
NSD2 inh: inhibitors of human histone methyltransferase NSD2; NSD2 peptide methylation, AlphaScreen, 120 min; inhibition, % at 12.5 µM; O96028; 0.54% of 310,000 active; in the data active means inhibition above about 50%
V-ATPase pH: yeast V-ATPase proton transport regulation by pHLuorin. 0.37% of 350,000 active. AID 504577. S. cerevisiae, pHLuorin cytosolic pH fluorescence. response, % at 10 µM; in the data active means response mostly above about 7.3%, no sharp cut-off; inactive means mostly below about 5.4%; further: actives read high
NPR1 activator: GC-A (human) enzyme activation; HEK293 GC-A cells, cGMP TR-FRET, EC30 ANP; 0% at EC30 ANP, 100% saturating ANP; activation, % at 10 µM; 0.14% of 370,000 active; in the data active means activation above about 40%
Target sequence (P16066 whole entry, looked up): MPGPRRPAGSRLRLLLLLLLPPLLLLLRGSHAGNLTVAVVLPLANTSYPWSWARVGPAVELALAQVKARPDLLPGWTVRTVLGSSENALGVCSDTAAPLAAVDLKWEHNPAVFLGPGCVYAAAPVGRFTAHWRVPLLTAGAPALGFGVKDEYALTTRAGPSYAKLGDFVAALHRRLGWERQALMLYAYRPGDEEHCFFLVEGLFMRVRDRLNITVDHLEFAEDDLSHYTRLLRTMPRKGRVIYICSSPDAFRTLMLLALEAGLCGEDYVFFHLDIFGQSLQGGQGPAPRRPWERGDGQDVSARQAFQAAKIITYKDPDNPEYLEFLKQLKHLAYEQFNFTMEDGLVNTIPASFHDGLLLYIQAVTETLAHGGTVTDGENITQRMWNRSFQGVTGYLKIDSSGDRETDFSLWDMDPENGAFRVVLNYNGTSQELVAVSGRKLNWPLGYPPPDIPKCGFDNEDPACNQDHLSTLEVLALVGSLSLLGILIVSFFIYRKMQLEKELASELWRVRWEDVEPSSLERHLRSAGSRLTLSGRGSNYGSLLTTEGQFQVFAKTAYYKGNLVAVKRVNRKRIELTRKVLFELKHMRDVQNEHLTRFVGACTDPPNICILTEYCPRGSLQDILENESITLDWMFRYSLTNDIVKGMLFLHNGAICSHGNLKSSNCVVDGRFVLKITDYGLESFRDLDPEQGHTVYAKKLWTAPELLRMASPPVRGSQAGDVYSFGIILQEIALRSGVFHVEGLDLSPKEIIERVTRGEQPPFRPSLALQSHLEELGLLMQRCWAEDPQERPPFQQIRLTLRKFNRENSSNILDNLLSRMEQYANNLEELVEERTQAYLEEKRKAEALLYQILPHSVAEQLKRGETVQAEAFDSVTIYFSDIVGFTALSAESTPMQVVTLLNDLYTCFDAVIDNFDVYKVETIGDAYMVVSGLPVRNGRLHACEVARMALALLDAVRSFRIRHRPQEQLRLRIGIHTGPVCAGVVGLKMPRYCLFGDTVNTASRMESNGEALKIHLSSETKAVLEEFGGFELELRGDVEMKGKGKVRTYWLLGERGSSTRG
The depositor's hits bear a star.

C[C@@]12C(=O)Nc3ccc(F)cc3C(=O)N1[C@H]1c3ccccc3OC[C@@H]1[C@@H]2c1ccccc1 was read as Efflux pump mplx -0.2 and V-ATPase pH 0.4.
For COc1ccc(N2C(=O)C(CC(=O)Nc3ccccc3)N(Cc3cccs3)C2=O)cc1 (stereo not given) the results were Rce1 inhib inactive, Efflux pump mplx 0.0, NPR2 activator -0.9, V-ATPase pH 15.9* and NPR1 activator 1.5.
Screening CN(C)c1cccc2c1c(NS(=O)(=O)c1cn(C)cn1)nn2C returned Rce1 inhib inactive, Efflux pump mplx 0.0, NPR2 activator -3.0, NSD2 inh 77.9*, V-ATPase pH -3.9 and NPR1 activator -1.9.
Screening CC(=O)Nc1ccc(S(=O)(=O)N2CCN(c3ccc(C)c(Cl)c3)CC2)cc1 returned Rce1 inhib inactive, Efflux pump mplx 0.0, NPR2 activator 0.8, V-ATPase pH 17.0* and NPR1 activator -2.4.
Screening Cc1c(C)c2c(OCC(=O)NCc3ccncc3)cc3c(c2oc1=O)CCC(C)(C)O3 returned Rce1 inhib active, Efflux pump mplx 0.1, NPR2 activator -0.9, V-ATPase pH -0.9 and NPR1 activator 4.0.
For COc1cc2c(cc1OC)C(C)N(C(=O)c1cc3ccccc3o1)CC2 (stereo not given) the results were Rce1 inhib inactive, Efflux pump mplx -0.2, NPR2 activator -10.1, NSD2 inh 7.9, V-ATPase pH -1.8 and NPR1 activator 5.5.
Screening COC(=O)CSc1nc(N)c2c3c(sc2n1)C(c1ccccc1)SC(c1ccccc1)C3 (stereo not given) returned Rce1 inhib active, Efflux pump mplx -0.1, NSD2 inh -1.0 and V-ATPase pH 2.1.
O=C(Nc1nc2c(Cl)ccc(Cl)c2s1)C1CC1 was read as Rce1 inhib inactive, Efflux pump mplx -0.1, NPR2 activator -5.9, V-ATPase pH 3.3 and NPR1 activator 60.6*.
COc1ccc(Cn2c(NC(=O)c3ccccc3)nc(Cc3ccccc3)c2-c2ccccc2)cc1 was read as NPR2 activator -3.6 and NPR1 activator 2.8.
COCCCNC(=O)c1ccc2c(c1)NC(=O)C(C)(C)O2 was read as NPR2 activator -7.1, NSD2 inh -0.6 and NPR1 activator 4.7.
For COc1ccc(/C=C/C(Cc2cccc(C(C)=O)c2)c2ccc(C)cc2)cc1 (stereo not given) the results were NPR2 activator 3.0 and NPR1 activator -2.6.
`COC(=O)c1ccc(CNCC(O)COc2ccc(-c3ccccc3)cc2)cc1` (stereo not given) gave Rce1 inhib inactive, Efflux pump mplx 0.1, NPR2 activator -1.8, NSD2 inh -0.4, V-ATPase pH -5.2 and NPR1 activator -3.4.
For COC(=O)[C@]12C[C@H](CC(=O)NCCC(C)C)C(=O)N(Cc3ccc4c(c3)OCO4)C1=C[C@H](C(C)C)O[C@@H]2C1CC1 the results were NPR2 activator -5.3 and NPR1 activator -10.4.
Screening COc1ccc(N2C(=O)CC(Sc3nnnn3-c3ccc(F)cc3)C2=O)cc1 (stereo not given) returned Rce1 inhib inactive, Efflux pump mplx 0.0, NPR2 activator 4.0, NSD2 inh 0.1, V-ATPase pH 1.3 and NPR1 activator 12.0.
`c1ccc2c(-c3cn4ccccc4n3)c[nH]c2c1` gave Rce1 inhib active and Efflux pump mplx 0.1.
For COC(=O)N1C(=O)[C@@](c2ccsc2)(C(C)C)N1C(=O)OC the results were NSD2 inh -3.6.
Screening CC1=C(C(=O)Nc2ccccn2)C(c2ccc3c(c2)OCO3)C2=C(CC(C)(C)CC2=O)N1 (stereo not given) returned Rce1 inhib inactive, Efflux pump mplx 0.0, NPR2 activator 2.3, NSD2 inh -0.5, V-ATPase pH 2.1 and NPR1 activator -5.7.
Cc1cc(C)cc(NC(=S)N2CCC(NC(=O)C3CC3)CC2)c1 was read as Rce1 inhib inactive, Efflux pump mplx 0.2, NPR2 activator 0.4, NSD2 inh -8.7, V-ATPase pH 14.9* and NPR1 activator -1.7.
For c1ccc(-c2ccc(-c3cn4c(n3)CCC4)cc2)cc1 the results were Rce1 inhib active, Efflux pump mplx -0.1, NPR2 activator 0.6, NSD2 inh 2.9, V-ATPase pH 9.3 and NPR1 activator 18.0.

Screens deposited in PubChem by several laboratories.
